This is an account of results in PubChem BioAssay AID2314 (National Center for Advancing Translational Sciences (NCATS), 2010).

Among all 300,000 compounds or so, about 37,000 (12%) were called active. For the sample, actives were picked, then their nearest neighbours and some compounds at random. A number with no mark means an inactive call. Rule as the data show it: active = max response mostly above about 13% (no sharp cut-off); inactive = mostly below about 14%.

The nature of the assay: Cycloheximide Counterscreen for Small Molecule Inhibitors of Shiga Toxin. Also: read at 38.3 µM for the half of the compounds with a filed dose; 0% is about no effect. The conditions noted are these: cell reporter, cycloheximide protein synthesis inhibition counterscreen; stronger effect = higher value.
On to `CCC(C)[C@H](NC(=O)N1c2ccccc2NC(=O)[C@@H]1C(C)C)C(=O)N[C@@H](Cc1ccccc1)C(=O)O` (some centres undefined), for which the max response was 1.02%.
The same measure for `CCOC(=O)c1cc(S(=O)(=O)NCCc2ccc(OC)c(OC)c2)cn1C`: -2.67%; for `Cc1ccc(OCC(=O)Nc2ccccc2C(=O)NC2CC2)cc1C`: -1.62%; for `Cc1ccc(C(=O)CCC(=O)N(C)CC(=O)Nc2c(Cl)cccc2Cl)cc1`: 1.06%.
As for `CCN(CC)c1ccc(C(=O)Nn2c(C)nc3ccccc3c2=O)cc1`, the max response was -2.07%.
The result for `Cc1ccnc(NC(=O)CCCOc2ccccc2)c1` reads 9.11%; that for `COc1cccc(/C=N/Nc2ccc(Cl)nn2)c1`, 25.6% (active); that for `Cc1nc(-c2ccc([N+](=O)[O-])cc2)c(-c2ccccc2)o1`, -2.35%.
The result for `COC(=O)c1cnc(Nc2cc(C)ccc2OC)c2ccccc12` reads -3.28%; that for `CC(=O)c1ccc(NC(=O)C(C)NCc2ccc(Cl)cc2)cc1` (centres undefined), 32.7% (active).
The result for `O=C(CNC(=O)[C@@H]1Cc2ccccc2CN1)NC1CCCCC1` reads 1.46%; that for `COc1ccc(-n2nnnc2SCC(=O)Nc2ccccc2)cc1`, -4.18%.
Regarding `CCC(C(=O)NC1CCCCC1)N(C(=O)c1snc(C(N)=O)c1N)c1ccc(OC)cc1OC` (centres undefined), the max response was -5.48%.
The same measure for `O=C(CNC(=O)c1ccccc1)NCC(=O)OCC(=O)c1ccccc1`: -5.87%; for `CCc1nnc(NC(=O)CSc2nnnn2-c2cccc(C(C)=O)c2)s1`: -0.713%.
The same measure for `Cc1cccc(C(=O)Nc2ccccc2N2CCN(c3ccc(F)cc3)CC2)c1`: -0.148%; for `Cc1c(S(=O)(=O)NC(C)c2ccccc2)c(=O)n(C)c(=O)n1C` (centres undefined): 1.11%; for `CCOc1ccc(N(CC(=O)NCCOc2ccccc2OC)S(=O)(=O)c2ccccc2)cc1`: 1.62%.
In the case of `O=C(Cc1ccc(Cl)cc1)NCc1nc(-c2ccccc2)no1`, the max response was 16.7%.
For `CC(=O)Nc1ccccc1C(=O)C(=O)Nc1ccc(F)cc1`, the max response is 11.7%.
The result for `Cc1ccccc1C(=O)NC(=S)NC1CC1` reads 19.1% (active); that for `Cn1c(CC2Sc3ccccc3NC2=O)nnc1SCC(=O)c1ccc(Cl)cc1` (centres undefined), 6.52%.
The result for `COc1ccc(NC(=O)CC2COc3ccccc3O2)c(OC)c1` (centres undefined) reads 24.3% (active).
`O=C(Nc1ccc(F)c(Cl)c1)C1CCN(S(=O)(=O)c2cccnc2)CC1`: the max response was -6.06%.
The same measure for `C=CCSc1nsc(NC(=O)Nc2cccc(C(C)=O)c2)n1`: 15.7% (active); for `Cc1ccc(NC(=O)Cn2c(=O)n(CCC(=O)NC3CCN(Cc4ccccc4)CC3)c(=O)c3ccccc32)cc1`: -1.8%; for `Cc1ccc(NC(=O)CN(C)Cc2ccc(F)cc2)c([N+](=O)[O-])c1`: 12.6% (active).
Regarding `CC(C)(C)OC(=O)N/N=C/c1ccc(C(=O)O)cc1`, the max response is 29.1% (active).
On to `CC(NCC(=O)Nc1cc(Cl)cc(Cl)c1)c1ccccc1` (centres undefined), for which the max response was -2.23%.
The result for `COc1cccc(-c2nc(CS(=O)(=O)CC(=O)NCCc3ccc(OC)c(OC)c3)c(C)o2)c1` reads 16%; that for `CSCCC(Nc1nc2ccccc2s1)C(=O)O` (centres undefined), -2.31%; that for `CC(NC(=O)COc1ccccc1)C(=O)NC1=NCCS1` (centres undefined), 4.07%.
For `CCC(C(=O)NCc1cccnc1)n1nc(C)c2sc3ccccc3c2c1=O` (centres undefined), the max response was -10.2%.
The same measure for `COCCN1CCn2c(nc3cc(NS(C)(=O)=O)ccc32)C1`: -4.53%.
The result for `CCCCC(CC)C(=O)Nc1ccc(Cl)cn1` (centres undefined) reads -1.66%; that for `Cc1cccc(-n2c(C)cc(/C=N/NC(N)=S)c2C)c1`, 9.86%.
The result for `COc1ccccc1OCc1nnc(SCC(N)=O)n1-c1ccccc1` reads 7.05%; that for `COc1ccc(OCC(=O)N2CCN(C(=O)COc3ccccc3)CC2)cc1`, -5.08%.
Turning to `Cc1cccc[n+]1CC(=O)c1ccccc1`, the max response was 0.405%.
The same measure for `Cc1noc(C)c1-c1ccc2ncnc(NCc3ccc(F)c(F)c3)c2c1`: -5.05%.
The result for `CCCc1cc(C(=O)N2CCCC(CO)(CCCc3ccccc3)C2)n(C)n1` (centres undefined) reads 9.31%; that for `CCOc1ccc(NC(=O)C/C(C)=N/NC(=O)Cc2cccs2)cc1`, 11.9%; that for `Cc1ccccc1C(=O)N1CCC(C(=O)Nc2ccc(S(=O)(=O)N(C)C(C)C)cc2)CC1`, 4.98%.
The result for `CCOC(=O)CC1COCCN1C(=O)c1cc(COc2ccc(F)c(F)c2)on1` (centres undefined) reads 38.7% (active); that for `CCCn1nc(C(=O)Nc2ccc3nc(C)sc3c2)c2ccccc2c1=O`, 2.94%.
For `CCN(CC)CCN(C(=O)c1ccc(S(=O)(=O)N2CCOCC2)cc1)c1nc2cc3c(cc2s1)OCCO3`, the max response was 13.6% (active).
On to `C=CCN(c1ccc(Cl)cc1)S(=O)(=O)c1cccc(C(=O)OCC(=O)N(C)C)c1`, for which the max response was -6.49%.
The result for `CCC1OC(c2ccc([N+](=O)[O-])cc2)=Nc2ccccc21` (centres undefined) reads -5.5%; that for `CC(=O)Nc1cccc(-c2csc(Nc3cccc(C)n3)n2)c1`, 50.7% (active); that for `Cn1nc(C(F)(F)F)cc1C(=O)O`, -2.03%.
The same measure for `Cc1ccc(Nc2nc(-c3sc(NC(=O)c4ccccc4)nc3C)cs2)cc1`: 8.35%; for `O=C(c1ccc(Br)o1)N(c1ccccn1)C1CCCCC1`: 0.638%; for `O/N=C(\C[n+]1ccccc1)c1ccc(Br)cc1`: -6.18%.
With `COc1ccc(C)cc1NC(=O)NCCCCc1ccccc1`, the max response was 7.65%.
The same measure for `CCCCCN1CC(O)=C(c2nc(-c3ccc(Cl)cc3)cs2)C1=N`: -0.837%; for `O=C(c1ccc(Cl)c(S(=O)(=O)N2CCCCC2)c1)N1CCCCCC1`: -2.78%; for `C=CCNC(=O)c1ccccc1SCc1c(C)noc1C`: -1.93%.
`O=C(Cn1cnc2cc([N+](=O)[O-])ccc2c1=O)NC(=O)NCc1ccccc1`: the max response was 5.35%.
The same measure for `Cc1cc2c(=O)n(CC(=O)NCC(=O)Nc3ccc(C(C)C)cc3)cnc2s1`: -5.28%.
The result for `Cc1oc2cc([N+](=O)[O-])c(O)c([N+](=O)[O-])c2c1C(=O)c1ccc(Br)cc1` reads -7.47%.
The same measure for `COCCCNC(=O)[C@H]1N2C(=O)c3ccccc3C2SC1(C)C` (some centres undefined): -1.51%.
With `c1ccc(CCN2CN=C(Nc3nc4ccccc4o3)NC2)cc1`, the max response is 13.2%.
The result for `CC(C)OC(=O)c1c(NC(=O)c2ccco2)sc2c1CCCC2` reads -0.728%; that for `Cc1cc(NC(=O)c2ccccc2C)no1`, 32.6% (active); that for `COCCn1c(-c2ccc(OC)c(OC)c2)nc2ccccc21`, 18.4% (active).
The same measure for `COc1ccc(N2CCN(C(=O)/C(C#N)=C/c3ccccc3)CC2)cc1`: 14.2% (active); for `COc1ccc(C(CCN2CCOCC2)c2c(OC)cc(OC)c3c2OC(=O)CC3c2ccc(OC)cc2)cc1` (centres undefined): 3.67%.
The result for `CCc1nc2nc(C)c(NS(=O)(=O)c3ccc4c(c3)CCCC4)c(=O)n2[nH]1` reads 1.61%; that for `O=C1OC(/C=C/c2ccccc2)=NC/1=C/c1ccco1`, -1.15%.
Consider `Cc1nonc1NC(=O)c1oc2ccccc2c1C`, for which the max response is 35.8% (active).
The result for `CCOC(=O)c1cnc(-n2nc(C)cc2C)nc1NNc1cc(C)nc(-c2ccccc2)n1` reads -1.88%.
The same measure for `Cc1nn(CCOc2ccccc2)c(=O)n1-c1ccccc1F`: 49.6% (active); for `CC1CCc2c(sc(NC(=O)c3ccc(Cn4cc(Br)cn4)o3)c2C(N)=O)C1` (centres undefined): 0.185%.
The same measure for `CC1CCN(C(=O)c2ccccc2NC(=O)Cc2ccccc2)CC1`: 18.5%.
`Nc1cccc(CCc2nc3ccccc3[nH]2)c1`: the max response was 24% (active).
The result for `O=C(C(=O)N1CCc2ccccc2C1)N1CCc2ccccc2C1` reads -2.04%; that for `Cc1cccc(C2C3=C(CCCC3=O)N=C3c4ccccc4C(=O)C32)c1` (centres undefined), -3.21%.
The same measure for `COc1ccccc1C(=O)NNC(=O)CCN1C(=O)/C(=C\c2ccccc2)SC1=S`: -3.61%; for `O=C(NCc1ccncc1)C(=O)NCC1OCCN1S(=O)(=O)c1ccc(Br)cc1` (centres undefined): -5.83%.
The result for `NS(=O)(=O)c1ccc(NC(=S)NNC(=O)c2cccs2)cc1` reads 29.3% (active).
Turning to `CC(=O)c1ccc(N2Cc3ccccc3C2)cc1`, the max response was 29.2% (active).
`O=C(NCc1cccc(Cl)c1)C1CCN(c2nnc(N3CCCC3=O)s2)CC1`: the max response was -2.64%.
The result for `COc1cccc2c(N/N=C/c3ccco3)cc(C)nc12` reads 18.9%; that for `O=C(Nc1nnc(-c2ccccc2)o1)c1cc(-c2cccs2)nc2ccccc12`, -2.91%.
The result for `COc1ccccc1-n1c(SCC(=O)Nc2cccc(C(=O)O)c2)nnc1-c1ccccc1O` reads 0.473%; that for `C=C(C)C1CC=C(C)C(O)C1` (centres undefined), 7.86%.
The result for `CC1CCN(C(=O)C2CCN(S(=O)(=O)N3CCC4(CC3)OCCO4)CC2)CC1` reads 5.25%.
Regarding `CCn1ccnc1CN(C)C(=O)c1cc(COc2ccc(-n3cncn3)cc2)on1`, the max response was -1.13%.
For the compound `COC(=O)c1ccc(CNC(=O)C2CCC(=O)N(Cc3ccccn3)C2)cc1` (centres undefined), the max response was -0.637%.
The result for `O=C(Nc1ccc(C(=O)NCc2ccccc2Cl)cc1)C1=CSCCO1` reads 31.9% (active).
The same measure for `CC(=O)N(Cc1cc(=O)[nH]c2ccccc12)c1ccc(C)cc1C`: -0.991%; for `CN(C)[C@@H]1C(=O)C(C(N)=O)=C(O)[C@@]2(O)C(=O)C3=C(O)c4c(O)ccc(Cl)c4[C@@H](O)[C@H]3C[C@@H]12`: 3.73%.
The same measure for `Cc1ccc(NS(=O)(=O)c2ccc3c(c2)oc(=O)n3C)c(C)c1`: 0.896%.
In the case of `COC(=O)C1C(=O)c2c([nH]c(C(=O)OCCSC)c2C)CC1C` (centres undefined), the max response was 51.7% (active).
The result for `COc1ccc(N(C)S(=O)(=O)c2ccc3c(c2)CC(C)N3C(=O)C2CC2)c(OC)c1` (centres undefined) reads 3.16%; that for `CCN1CCN(c2nc(Nc3cc(OC)ccc3OC)nc(Nc3cc(OC)ccc3OC)n2)CC1`, -2.31%; that for `COc1cc([N+](=O)[O-])cc([N+](=O)[O-])c1NC(=O)N1CCOCC1`, -3.17%.
The result for `Cc1c(C(=O)NCC(c2ccco2)N2CCCC2)oc2ccc(Cl)cc12` (centres undefined) reads 37.1% (active).
The same measure for `Cn1c(NC(=O)c2ccc3c(c2)OCO3)cc(=O)n(C)c1=O`: -4.72%.
